“And” between values parts separate entries of the source, which are not always exact repeats. Identical values can stand only once. Compounds without any hit were thinned out: in the full panel of roughly 83,000, 20% have a hit.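 Compound tested at a single concentration for 48 hours in 96-well plates; a percent growth value below 10 was scored as active.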 The source made the active and inactive calls.
How the values were obtained:
Test in all cases: NCI-60 one-dose screen, 48 h (100 = growth as untreated, 0 = no growth, -100 = all killed)
[1] = system: NCI-H23 lung; conditions: 10 µM
[2] = system: NCI-H226 lung; conditions: 10 µM
[3] = system: NCI-H322M lung; conditions: 10 µM
[4] = system: HOP-62 NSCLC; conditions: 10 µM
[5] = system: NCI-H460 lung; conditions: 10 µM
[6] = system: 786-0 renal; conditions: 10 µM
[7] = system: COLO 205 colon; conditions: 10 µM
[8] = system: DU-145 prostate; conditions: 10 µM unless noted
[9] = system: K-562 leukemia; conditions: 10 µM
[10] = system: MALME-3M melanoma; conditions: 10 µM
[11] = system: MDA-MB-231 breast; conditions: 10 µM
[12] = system: RXF 393 renal; conditions: 10 µM unless noted
[13] = system: SF-268 CNS; conditions: 10 µM
[14] = system: SF-295 CNS; conditions: 10 µM
[15] = system: SF-539 CNS; conditions: 10 µM
[16] = system: M14 melanoma; conditions: 10 µM
[17] = system: HOP-92 NSCLC; conditions: 10 µM
[18] = system: NCI-H522 lung; conditions: 10 µM unless noted
[19] = system: A549/ATCC NSCLC; conditions: 10 µM
[20] = system: UACC-257 melanoma; conditions: 10 µM

Measured: growth

CCO/C=C1\SC(=S)N(c2cccc(O)c2)C1=O
inactive: [1] 106% | [2] 96.1% | [3] 95.8% | [4] 97.4% | [5] 106% | [6] 101% | [7] 109% | [8] 109% | [9] 89.9% | [10] 88.2% | [11] 102% | [12] 102% | [13] 103% | [14] 99.5% | [15] 102% | [16] 105%

N=S(c1ccccc1[N+](=O)[O-])c1ccccc1[N+](=O)[O-]
inactive: [1] 83.9% | [2] 52.7% | [3] 93.4% | [4] 124% | [5] 104% | [19] 90.3% | [6] 39.7% | [8] 80.4% | [10] 74.5% | [11] 91.4% | [12] 79% | [13] 90.2% | [14] 99.5% | [15] 39.2% | [20] 89.7% | [16] 60.2%
active: [17] -1.88% | [18] -77.5% | [7] 2.39% | [9] 1.79%

O=C(O)COc1ccc(OCC(=O)O)cc1
active: [1] -0.769% | [2] -60.2% | [4] -15% | [5] -17.8% | [17] -3.9% | [18] -3.87% | [6] -9.28% | [8] 5.6% | [14] -9.53% | [15] -0.842%
inactive: [3] 39.3% | [7] 16% | [9] 20% | [10] 21.3% | [11] 27.8% | [12] 24.7% | [13] 14.2% | [16] 20.7%

Oc1ccc(N=Nc2ccccn2)c(O)c1
active: [5] 8.17% | [7] 8.83% | [20] 3.09% | [16] -6.58%
inactive: [1] 29.2% | [2] 21.1% | [3] 31.6% | [4] 15.8% | [17] 57.6% | [18] 29.3% | [19] 17.5% | [6] 10.3% | [8] 24.5% | [10] 36.1% | [11] 35.7% | [12] 43.4% | [13] 20.6% | [14] 20% | [15] 13.1%

COc1c(O)cc2oc3cc(O)c(CC=C(C)C)c(O)c3c(=O)c2c1CC=C(C)C
inactive: [1] 54.6% | [2] 72.9% | [3] 83.6% | [4] 75.7% | [5] 28.4% | [17] 77% | [18] 60.4% | [19] 54.3% | [6] 78.4% | [7] 95.2% | [8] 62% | [9] 26.7% | [10] 87.4% | [11] 40.2% | [12] 83% | [13] 57.9% | [14] 56.2% | [15] 89% | [16] 54.4%

CCC(C)(C)c1cc(O)c(C(C)(C)CC)cc1O
inactive: [1] 38.5% | [2] 41.8% | [3] 45.6% | [4] 54.8% | [5] 21.2% | [19] 49.9% | [7] 40.7% | [8] 76.5% | [9] 39.8% | [10] 102% | [12] 32.5% | [13] 43.3% | [14] 24.6% | [15] 43% | [20] 51%
active: [17] -7.38% | [11] 6.91%

CC(C)(C)CC(C)(C)c1ccc(OCCO)cc1
inactive: [1] 106% | [2] 105% | [3] 115% | [4] 110% | [5] 117% | [19] 96.4% | [6] 109% | [7] 110% | [8] 111% | [9] 93.4% | [10] 158% | [11] 106% | [12] 119% | [13] 108% | [14] 109% | [15] 96.8% | [20] 108% | [16] 112%

O=C1C=C(O)c2ccccc2C1=O.[Ag]
active: [18] -34.4%
inactive: [1] 91.8% | [3] 99% | [4] 98.3% | [5] 94.7% | [6] 104% | [7] 78.8% | [8] 121% | [9] 83.5% | [10] 85.3% | [11] 89.2% | [13] 113% | [14] 97% | [15] 114% | [20] 76.2% | [16] 91.3%

NNc1c2ccccc2nc2ccccc12
inactive: [1] 47.4% | [2] 48.5% | [3] 75.9% | [4] 64.6% | [5] 10% | [17] 88.1% | [18] 33.2% | [19] 23.6% | [6] 34.2% | [7] 67.6% | [8] 66% | [9] 49.2% | [10] 62.5% | [11] 65.2% | [12] 72.8% | [13] 50.1% | [15] 42.8% | [20] 34.9% | [16] 66.4%

NC1=C(Cl)C(=O)c2ccccc2C1=O
inactive: [1] 40.7% | [2] 103% | [3] 98.6% | [4] 62.4% | [5] 25.3% | [17] 96.8% | [18] 73.6% | [19] 45% | [6] 106% | [7] 95.2% | [8] 27.1% | [9] 57% | [11] 72.1% | [12] 103% | [13] 71.7% | [14] 41% | [15] 75.4% | [20] 56.6% | [16] 28.7%
active: [10] -26.3%

NC(=O)SCC(=O)NNc1ccccc1
inactive: [1] 112% | [2] 93.1% | [3] 94.8% | [4] 93.8% | [5] 98.8% | [17] 92.2% | [18] 85.2% | [19] 85.3% | [6] 108% | [7] 100% | [8] 99.6% | [9] 101% | [11] 89.2% | [12] 112% | [13] 92.8% | [14] 94.6% | [15] 103% | [20] 91.6% | [16] 102%

OCC(O)C(O)C(O)C(/C=N/Nc1ccccc1)=N/Nc1ccccc1 (stereo not given)
inactive: [1] 93.1% | [2] 91.4% | [3] 68.9% | [4] 70.2% | [5] 89.9% | [17] 75.1% | [18] 55.5% | [19] 87.3% | [6] 107% | [7] 96.5% | [8] 89.1% | [9] 67.1% | [10] 101% | [11] 79.7% | [12] 86.7% | [13] 75.5% | [14] 83.6% | [15] 91.3% | [20] 104% | [16] 87.5%

OC(CN1CCCC2CCCCC21)c1cc2ccccc2c2ccccc12 (stereo not given)
active: [5] 7.08% | [6] -11.6% | [7] -73.2% | [9] -14.4% | [11] -11.2% | [14] -3.44% | [16] -69.8%
inactive: [1] 12.6% | [2] 39.3% | [3] 49.4% | [4] 11.2% | [17] 25.1% | [18] 80.1% | [19] 51.5% | [8] 40.3% | [10] 17.7% | [13] 45.7% | [15] 27.8% | [20] 22.7%

O=C(Nc1ccc(C(=O)O)c(O)c1)c1ccccc1
inactive: [1] 104% and 97.9% | [2] 101% | [3] 100% and 97.7% | [4] 95.3% and 91.7% | [5] 109% | [17] 81.4% and 103% | [18] 93.3% and 89.8% | [19] 101% and 95.6% | [6] 109% and 97% | [7] 102% and 130% | [8] 108% and 126% | [9] 101% and 102% | [10] 88.5% and 92.3% | [11] 98.5% and 104% | [12] 112% and 107% | [13] 108% and 121% | [14] 106% and 95.1% | [15] 98% and 104% | [20] 98.5% and 94.3% | [16] 106% and 99.6%

Reference: PubChem BioAssay (NCI)
